# Reference: PubChem BioAssay (EPA / NIEHS)
# Calls of active or inactive are those of the source. The calls were made as follows: active = hit-call score of the fitted dose curve at least 0.9, where 1 is the maximum; inactive = score below 0.9.
# Read-out: UDP glucuronosyltransferase (UGT1A1), UGT1A1 (gene 54658)
# Experiment: LTEA_HepaRG_UGT1A1: Life Technologies and Expression Analysis (LTEA) Assay for UDP glucuronosyltransferase (UGT1A1) using HepaRG (AID 2283538)
# Conditions: mRNA level, 48 h; actives raise or lower the signal
# Protocol: LTEA_HepaRG is a cell based, multiplexed-readout assay that uses HepaRG, a human liver cell line, with measurements taken at 48 hours after chemical dosing on a 96-well plate.LTEA_HepaRG_UGT1A1 is one of 102 assay component(s) measured in the LTEA HepaRG cell culture assay. It is a marker of Steatosis/NR mediated metabolism.Data from the assay component LTEA_HepaRG_UGT1A1 was analyzed into 1 endpoint. This assay endpoint, LTEA_HepaRG_UGT1A1, was analyzed with bidirectional fitting relative to DMSO as the negative control and baseline of activity. Using a type of inducible reporter, measures of mRNA induction for gain or loss-of-signal activity can be used to understand regulation of transcription factor activity. To generalize the intended target to other relatable targets, this assay endpoint is annotated to the transferase intended target family, where the subfamily is glucuronosyltransferase.
# A total of 1060 chemcials from the ToxCast library were tested in eight-point concentration-response experiments. Cell culture and cytotoxicity assays were conducted at Thermo Fisher Scientific's Custom Services facility (Madison, WI). A single lot of human HepaRG cells (Thermo Fisher Scientific, Frederick, MD) was used for the cell culture experiments. 96-well format collagen type I coated plates of human HepaRG cells were prepared using established methods. Briefly, cryopreserved HepaRG cells were thawed, plated at a density of approximately 100,000 cells/well in HepaRG Thaw, Plate, and General Purpose media (HPRG770, Thermo Fisher Scientific), and incubated for 48 hours. 0.5% DMSO was selected as vehicle control to balance the requisite need of DMSO in HepaRG cultures to maintain differentiation (for example, baseline metabolism, proportions of hepatocytes vs. cholangiocytes), while enabling further hepatic receptor pathway activation (for example, PXR and CAR) in response to chemical exposure. 48 hours after plating, the culture medium was replaced with HepaRG Serum-Free Incudtion Media. Cells were exposed to each test chemical in duplicate and maintained in CO2 incubators for another 48 hours. Chemical plates were thawed to room temperature and 200x concentrations of treatment groups were prepared. 8-point conentration-reponse curves were made with the highest exposure at 100 uM, followed by half-log dilutions, all in 0.5% DMSO. Each test plate contained variouse controls, induction positive controls (1mM phenobarbital), cytotoxicity positive controls ([…] aflatoxin B1), vehicle controls (0.5% DMSO), and total lysis controls (0.5% DMSO). Cell morphology images were taken using an Essen IncuCyte FLR automated microscope, with six 96-well plates imaged in about 24 minutes. Images were captured and exported and JPEG files. Spent culture media was transfered to black-well plates for the LDH assay, and remaining media was sorted at -80 C for later use. Cells were treated with RLT buffer and frozen until shipped for gene expression analysis. Total RNA was isolated from the cell suspension in 75 uL of Buffer RLT (Qiagen, Germantown, MD 20874) by Quintiles/Expression Analysis (Durham, NC) using a custom isolation procedure. Total RNA from each plate well was transferred to a preamplification plate. Fluidigm's 96.96 Dynamic ArrayTM (Fluidigm, Amsterdam, the Netherlands) technology was used for gene expression analyses by quantitative reverse transcription polymerase chain reaction (qRT-PCR, performed by Quintiles/Expression Analysis, Durham, NC)89. Standard TaqManTM Assays (Applied Biosystems/ThermoFisher Scientific, Foster City, CA) were used to assess the expression of 93 genes selected based on their selectivity and sensitivity to important hepatic receptors known to be modulated by environmental chemicals; importance in human hepatocyte functionality; and hepatotoxicity. […]
Compound,outcome,AC50
Cc1cccc(C)c1N,inactive,
Cc1ccccc1O,inactive,
C[C@]12CCC(=O)C=C1CC[C@@H]1[C@@H]2CC[C@@]2(C)[C@H]1CC[C@]2(C)O,,10.9 µM (active)
O=C(NC(=O)c1cc(F)c(F)cc1Cl)Nc1cc(F)ccc1N1CCC(C(=O)O)CC1,inactive,
CCCCCCCCCC[N+](C)(C)CCCCCCCCCC,inactive,
NS(=O)(=O)C(F)(F)C(F)(F)C(F)(F)C(F)(F)C(F)(F)C(F)(F)C(F)(F)C(F)(F)F,,10.1 µM (active)
C=CC(N)=O,inactive,
ClC(Cl)=C(c1ccc(Cl)cc1)c1ccc(Cl)cc1,,13.1 µM (active)
CC(C)(O)C(=O)Nc1ccc([N+](=O)[O-])c(C(F)(F)F)c1,inactive,
CC(C)(c1ccccc1)c1ccc(O)cc1,inactive,
CCC(=O)O[C@H]1CC[C@H]2[C@@H]3CCC4=CC(=O)CC[C@]4(C)[C@H]3CC[C@]12C,,5.32 µM (active)
Clc1ccc(C(c2ccccc2Cl)C(Cl)(Cl)Cl)cc1 (stereo not given),,0.818 µM (active)
CC1=C2C[C@H]3[C@@H](CC=C4C[C@@H](O)CC[C@@]43C)[C@@H]2CC[C@]12O[C@@H]1C[C@H](C)CN[C@H]1[C@H]2C,inactive,
COS(=O)(=O)OC,inactive,
C=CC(=O)NCNC(=O)C=C,inactive,
Oc1ccc(C(c2ccc(O)cc2)(C(F)(F)F)C(F)(F)F)cc1,,87.5 µM (active)
CCOCCOC(C)=O,inactive,
O=S(=O)(O)C(F)(F)C(F)(F)C(F)(F)C(F)(F)C(F)(F)C(F)(F)F,,38.6 µM (active)
Cc1cc2c3c(c1)C(c1ccccc1)=N[C@@H](NC(=O)c1ccncc1)C(=O)N3CC2,,4.99 µM (active)
CCC(C)(CC)c1cc(NC(=O)c2c(OC)cccc2OC)on1,,2.8 µM (active)

Compound,outcome,AC50
Cc1cccc([N+](=O)[O-])c1,inactive,
CC(c1ccc(O)cc1)(c1ccc(O)cc1)c1ccc(O)cc1,,68.9 µM (active)
N#Cc1ccc(N(CC(N)=O)CC(F)(F)F)cc1C(F)(F)F,,22.6 µM (active)
O=C(O)C(F)(F)C(F)(F)C(F)(F)C(F)(F)C(F)(F)F,inactive,
Nc1ccc(-c2ccc(N)cc2)cc1,inactive,
O=C(O)C(F)(F)C(F)(F)C(F)(F)C(F)(F)C(F)(F)C(F)(F)C(F)(F)C(F)(F)F,,85.4 µM (active)
ClC1=C(Cl)[C@]2(Cl)[C@@H]3[C@@H](Cl)[C@H]4O[C@H]4[C@@H]3C1(Cl)C2(Cl)Cl,,2.1 µM (active)
ClC1=C(Cl)[C@]2(Cl)[C@@H]3[C@@H]4C[C@@H]([C@H]5O[C@@H]45)[C@@H]3[C@@]1(Cl)C2(Cl)Cl,,1.65 µM (active)
CCC(C)c1cc([N+](=O)[O-])cc([N+](=O)[O-])c1O (stereo not given),,1.83 µM (active)
Clc1ccc(Cl)cc1,inactive,
CC#Cc1cc(C)nc(Nc2ccccc2)n1,,8.68 µM (active)
Cc1cc(O)ccc1Cl,inactive,
C[C@]12CCC(=O)C=C1CC[C@@H]1[C@@H]2CC[C@]2(C)C(=O)CC[C@@H]12,,13.1 µM (active)
Nn1cnnc1,inactive,
CCCN(CCC)N=O,inactive,
Cc1cc(-c2ccc(N)c(C)c2)ccc1N,,26.7 µM (active)
CCOP(=S)(OCC)SCSC(C)(C)C,inactive,
Oc1c(Cl)c(Cl)c(Cl)c(Cl)c1Cl,,3.76 µM (active)
Cc1ccc(O)c(C)c1,inactive,
O=NN(c1ccccc1)c1ccccc1,inactive,
